In PubChem BioAssay (EPA / NIEHS):
The source made the active and inactive calls. Rule for the calls: active = hit-call score of the fitted dose curve at least 0.9, where 1 is the maximum; inactive = score below 0.9.

Experiments:
[1] = CEETOX_H295R_ANDR_noMTC: CeeTox H295R High-throughput Steroidogenesis Assay for Androstenedione (ANDR), maximum tolerated concentration (MTC) filtered results only (AID 2283915); details: actives raise or lower the signal
Summary of the method: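 Androstenedione secreted into medium was measured by LC-MS/MS after MTBE extraction. Human adrenal H295R cells received 10 uM forskolin for 48 h before 48 h chemical exposure (0.1% DMSO). Gain or loss fitted against DMSO, including concentrations above the MTT-derived MTC.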

[2] = CEETOX_H295R_ESTRADIOL_noMTC: CeeTox H295R High-throughput Steroidogenesis Assay for Estradiol, maximum tolerated concentration (MTC) filtered results only (AID 2283919); details: actives raise or lower the signal
Summary of the method: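 Readout: dansyl-derivatized estradiol quantified by LC-MS/MS in medium from H295R cells dosed 48 h (0.1% DMSO) following 48 h forskolin (10 uM) prestimulation. Gain or loss of signal fitted against DMSO; no MTC filtering applied.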

## O=C(Oc1ccccc1)c1cccc(C(=O)Oc2ccccc2)c1
[1]
  outcome: inactive

## Nc1nc(=S)c2[nH]cnc2[nH]1
[1]
  AC50: 77 µM (active)
[2]
  outcome: inactive

## NC(=Nc1ccccc1)Nc1ccccc1
[2]
  outcome: inactive
